Measurements reported in the supplement of paper PMC11732987, “Enantioselective OTUD7B fragment discovery through chemoproteomics screening and high-throughput optimisation” (Communications Chemistry, 2025).

Assays:
Assay in all cases: log2 ratio of Biotin-Ahx-Ub-VS probe labelling (fragment/DMSO); higher = less target engagement (more negative = stronger competition), active = hit call of the paper (q ≤ 0.05, log2 ratio ≤ -1)
Conditions in all cases: compound concentration: 200 uM; treatment time: 3 h
USP19 = target: T1, USP19 (UniProt O94966)
T1 sequence (whole entry): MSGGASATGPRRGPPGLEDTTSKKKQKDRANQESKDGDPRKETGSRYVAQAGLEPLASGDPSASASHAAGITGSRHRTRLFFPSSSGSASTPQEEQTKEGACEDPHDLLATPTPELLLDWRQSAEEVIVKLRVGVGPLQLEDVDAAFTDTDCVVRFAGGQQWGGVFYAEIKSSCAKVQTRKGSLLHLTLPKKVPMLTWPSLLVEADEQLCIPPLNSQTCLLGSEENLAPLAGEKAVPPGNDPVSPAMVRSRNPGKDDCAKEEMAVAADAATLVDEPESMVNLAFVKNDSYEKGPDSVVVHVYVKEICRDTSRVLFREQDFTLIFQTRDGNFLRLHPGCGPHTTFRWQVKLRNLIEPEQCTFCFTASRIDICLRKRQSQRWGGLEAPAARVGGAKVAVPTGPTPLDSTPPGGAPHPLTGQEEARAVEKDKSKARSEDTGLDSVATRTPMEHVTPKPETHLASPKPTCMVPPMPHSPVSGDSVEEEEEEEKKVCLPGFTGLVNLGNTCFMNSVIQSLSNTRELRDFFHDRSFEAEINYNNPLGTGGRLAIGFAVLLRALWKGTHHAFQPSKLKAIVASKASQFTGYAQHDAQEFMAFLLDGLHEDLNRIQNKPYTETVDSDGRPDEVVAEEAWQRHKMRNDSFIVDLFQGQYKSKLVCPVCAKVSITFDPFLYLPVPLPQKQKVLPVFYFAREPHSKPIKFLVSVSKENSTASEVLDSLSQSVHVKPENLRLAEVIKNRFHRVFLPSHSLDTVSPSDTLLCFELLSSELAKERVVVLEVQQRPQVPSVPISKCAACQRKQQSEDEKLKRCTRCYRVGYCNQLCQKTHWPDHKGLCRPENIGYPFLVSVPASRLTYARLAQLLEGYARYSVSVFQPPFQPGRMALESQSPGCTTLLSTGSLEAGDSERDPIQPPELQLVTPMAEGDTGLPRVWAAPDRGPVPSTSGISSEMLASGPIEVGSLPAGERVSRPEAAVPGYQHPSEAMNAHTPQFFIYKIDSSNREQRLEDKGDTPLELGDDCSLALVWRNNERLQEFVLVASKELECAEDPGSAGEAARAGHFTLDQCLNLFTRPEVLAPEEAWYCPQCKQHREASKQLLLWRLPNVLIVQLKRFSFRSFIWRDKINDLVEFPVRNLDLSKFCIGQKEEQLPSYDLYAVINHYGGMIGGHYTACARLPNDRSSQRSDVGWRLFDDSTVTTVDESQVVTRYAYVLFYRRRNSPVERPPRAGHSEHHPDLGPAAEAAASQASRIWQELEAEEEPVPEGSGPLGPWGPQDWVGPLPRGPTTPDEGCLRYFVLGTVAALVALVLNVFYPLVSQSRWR
In short: (§1)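 Average log2 ratios of fragment over vehicle were obtained by unpaired t-test from global-median-normalised Spectronaut label-free quantities. Proteins with ≥2 unique peptides were included. HEK293T lysate (495 µg per sample) was treated in triplicate with fragment at 200 µM or vehicle for 3 h, then with Biotin-Ahx-Ub-VS at 0.5 µM final for 1 h, and labelled DUBs were NeutrAvidin-enriched and run by diaPASEF LC-MS/MS.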

USP24 = USP24 (UniProt Q9UPU5)
In short: as §1

USP25 = target: T2, USP25 (UniProt Q9UHP3)
T2 sequence (whole entry): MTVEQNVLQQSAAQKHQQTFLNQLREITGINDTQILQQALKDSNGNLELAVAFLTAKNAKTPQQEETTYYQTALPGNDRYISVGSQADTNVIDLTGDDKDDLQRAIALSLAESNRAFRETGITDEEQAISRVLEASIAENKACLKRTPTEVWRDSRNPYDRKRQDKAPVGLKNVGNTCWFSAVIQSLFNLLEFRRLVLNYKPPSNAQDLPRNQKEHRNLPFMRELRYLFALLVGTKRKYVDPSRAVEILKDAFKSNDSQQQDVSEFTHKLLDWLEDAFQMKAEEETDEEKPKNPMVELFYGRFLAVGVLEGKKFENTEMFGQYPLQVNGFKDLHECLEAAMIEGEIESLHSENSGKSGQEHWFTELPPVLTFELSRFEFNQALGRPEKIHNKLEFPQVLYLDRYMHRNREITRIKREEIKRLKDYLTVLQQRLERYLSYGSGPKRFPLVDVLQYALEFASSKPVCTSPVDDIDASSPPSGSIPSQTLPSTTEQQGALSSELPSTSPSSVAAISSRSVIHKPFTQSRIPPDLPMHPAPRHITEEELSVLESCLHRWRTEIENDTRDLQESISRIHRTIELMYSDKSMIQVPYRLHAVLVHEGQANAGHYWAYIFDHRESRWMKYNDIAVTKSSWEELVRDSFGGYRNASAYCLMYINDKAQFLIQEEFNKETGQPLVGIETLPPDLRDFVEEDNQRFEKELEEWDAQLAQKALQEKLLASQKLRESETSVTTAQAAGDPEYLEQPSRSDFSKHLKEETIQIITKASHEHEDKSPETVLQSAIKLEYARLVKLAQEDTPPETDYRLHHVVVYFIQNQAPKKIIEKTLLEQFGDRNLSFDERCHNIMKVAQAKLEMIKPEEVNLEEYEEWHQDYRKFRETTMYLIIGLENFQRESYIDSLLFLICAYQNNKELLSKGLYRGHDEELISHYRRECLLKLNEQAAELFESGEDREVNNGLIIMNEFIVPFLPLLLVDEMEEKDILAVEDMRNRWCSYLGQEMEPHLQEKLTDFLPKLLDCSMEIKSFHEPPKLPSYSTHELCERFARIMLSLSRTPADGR
In short: as §1

USP28 = target: T3, USP28 (UniProt Q96RU2)
T3 sequence (whole entry): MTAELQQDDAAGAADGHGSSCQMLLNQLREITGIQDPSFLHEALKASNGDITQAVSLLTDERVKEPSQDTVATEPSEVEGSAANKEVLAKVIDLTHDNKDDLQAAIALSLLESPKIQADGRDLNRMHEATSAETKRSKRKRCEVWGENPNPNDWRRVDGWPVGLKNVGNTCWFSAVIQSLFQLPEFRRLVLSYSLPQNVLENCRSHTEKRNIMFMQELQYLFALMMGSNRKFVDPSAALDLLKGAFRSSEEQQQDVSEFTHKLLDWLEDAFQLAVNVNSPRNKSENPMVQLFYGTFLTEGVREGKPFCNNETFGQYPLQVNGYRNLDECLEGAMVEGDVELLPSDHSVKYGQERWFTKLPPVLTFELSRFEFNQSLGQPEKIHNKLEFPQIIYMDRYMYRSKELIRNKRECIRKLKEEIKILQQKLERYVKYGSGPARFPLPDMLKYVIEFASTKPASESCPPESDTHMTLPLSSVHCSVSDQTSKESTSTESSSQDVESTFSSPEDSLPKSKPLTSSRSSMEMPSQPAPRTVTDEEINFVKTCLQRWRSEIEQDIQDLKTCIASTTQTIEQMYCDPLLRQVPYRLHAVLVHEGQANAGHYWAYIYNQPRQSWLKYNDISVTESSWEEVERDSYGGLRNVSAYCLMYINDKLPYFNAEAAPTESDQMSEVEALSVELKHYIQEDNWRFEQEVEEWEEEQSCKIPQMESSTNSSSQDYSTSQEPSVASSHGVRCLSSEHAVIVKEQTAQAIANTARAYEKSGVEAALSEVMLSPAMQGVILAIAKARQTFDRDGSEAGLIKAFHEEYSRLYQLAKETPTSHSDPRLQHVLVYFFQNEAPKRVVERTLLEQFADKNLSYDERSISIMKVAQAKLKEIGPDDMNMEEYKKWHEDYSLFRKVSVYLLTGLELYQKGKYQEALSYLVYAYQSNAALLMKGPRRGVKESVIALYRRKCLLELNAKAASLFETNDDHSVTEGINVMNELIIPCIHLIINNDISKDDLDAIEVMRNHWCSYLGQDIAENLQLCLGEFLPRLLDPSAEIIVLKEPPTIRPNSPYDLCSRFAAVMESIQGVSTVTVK
In short: as §1

Measured: log2 ratio of Biotin-Ahx-Ub-VS probe labelling

Chain of USP24 (Q9UPU5 whole entry): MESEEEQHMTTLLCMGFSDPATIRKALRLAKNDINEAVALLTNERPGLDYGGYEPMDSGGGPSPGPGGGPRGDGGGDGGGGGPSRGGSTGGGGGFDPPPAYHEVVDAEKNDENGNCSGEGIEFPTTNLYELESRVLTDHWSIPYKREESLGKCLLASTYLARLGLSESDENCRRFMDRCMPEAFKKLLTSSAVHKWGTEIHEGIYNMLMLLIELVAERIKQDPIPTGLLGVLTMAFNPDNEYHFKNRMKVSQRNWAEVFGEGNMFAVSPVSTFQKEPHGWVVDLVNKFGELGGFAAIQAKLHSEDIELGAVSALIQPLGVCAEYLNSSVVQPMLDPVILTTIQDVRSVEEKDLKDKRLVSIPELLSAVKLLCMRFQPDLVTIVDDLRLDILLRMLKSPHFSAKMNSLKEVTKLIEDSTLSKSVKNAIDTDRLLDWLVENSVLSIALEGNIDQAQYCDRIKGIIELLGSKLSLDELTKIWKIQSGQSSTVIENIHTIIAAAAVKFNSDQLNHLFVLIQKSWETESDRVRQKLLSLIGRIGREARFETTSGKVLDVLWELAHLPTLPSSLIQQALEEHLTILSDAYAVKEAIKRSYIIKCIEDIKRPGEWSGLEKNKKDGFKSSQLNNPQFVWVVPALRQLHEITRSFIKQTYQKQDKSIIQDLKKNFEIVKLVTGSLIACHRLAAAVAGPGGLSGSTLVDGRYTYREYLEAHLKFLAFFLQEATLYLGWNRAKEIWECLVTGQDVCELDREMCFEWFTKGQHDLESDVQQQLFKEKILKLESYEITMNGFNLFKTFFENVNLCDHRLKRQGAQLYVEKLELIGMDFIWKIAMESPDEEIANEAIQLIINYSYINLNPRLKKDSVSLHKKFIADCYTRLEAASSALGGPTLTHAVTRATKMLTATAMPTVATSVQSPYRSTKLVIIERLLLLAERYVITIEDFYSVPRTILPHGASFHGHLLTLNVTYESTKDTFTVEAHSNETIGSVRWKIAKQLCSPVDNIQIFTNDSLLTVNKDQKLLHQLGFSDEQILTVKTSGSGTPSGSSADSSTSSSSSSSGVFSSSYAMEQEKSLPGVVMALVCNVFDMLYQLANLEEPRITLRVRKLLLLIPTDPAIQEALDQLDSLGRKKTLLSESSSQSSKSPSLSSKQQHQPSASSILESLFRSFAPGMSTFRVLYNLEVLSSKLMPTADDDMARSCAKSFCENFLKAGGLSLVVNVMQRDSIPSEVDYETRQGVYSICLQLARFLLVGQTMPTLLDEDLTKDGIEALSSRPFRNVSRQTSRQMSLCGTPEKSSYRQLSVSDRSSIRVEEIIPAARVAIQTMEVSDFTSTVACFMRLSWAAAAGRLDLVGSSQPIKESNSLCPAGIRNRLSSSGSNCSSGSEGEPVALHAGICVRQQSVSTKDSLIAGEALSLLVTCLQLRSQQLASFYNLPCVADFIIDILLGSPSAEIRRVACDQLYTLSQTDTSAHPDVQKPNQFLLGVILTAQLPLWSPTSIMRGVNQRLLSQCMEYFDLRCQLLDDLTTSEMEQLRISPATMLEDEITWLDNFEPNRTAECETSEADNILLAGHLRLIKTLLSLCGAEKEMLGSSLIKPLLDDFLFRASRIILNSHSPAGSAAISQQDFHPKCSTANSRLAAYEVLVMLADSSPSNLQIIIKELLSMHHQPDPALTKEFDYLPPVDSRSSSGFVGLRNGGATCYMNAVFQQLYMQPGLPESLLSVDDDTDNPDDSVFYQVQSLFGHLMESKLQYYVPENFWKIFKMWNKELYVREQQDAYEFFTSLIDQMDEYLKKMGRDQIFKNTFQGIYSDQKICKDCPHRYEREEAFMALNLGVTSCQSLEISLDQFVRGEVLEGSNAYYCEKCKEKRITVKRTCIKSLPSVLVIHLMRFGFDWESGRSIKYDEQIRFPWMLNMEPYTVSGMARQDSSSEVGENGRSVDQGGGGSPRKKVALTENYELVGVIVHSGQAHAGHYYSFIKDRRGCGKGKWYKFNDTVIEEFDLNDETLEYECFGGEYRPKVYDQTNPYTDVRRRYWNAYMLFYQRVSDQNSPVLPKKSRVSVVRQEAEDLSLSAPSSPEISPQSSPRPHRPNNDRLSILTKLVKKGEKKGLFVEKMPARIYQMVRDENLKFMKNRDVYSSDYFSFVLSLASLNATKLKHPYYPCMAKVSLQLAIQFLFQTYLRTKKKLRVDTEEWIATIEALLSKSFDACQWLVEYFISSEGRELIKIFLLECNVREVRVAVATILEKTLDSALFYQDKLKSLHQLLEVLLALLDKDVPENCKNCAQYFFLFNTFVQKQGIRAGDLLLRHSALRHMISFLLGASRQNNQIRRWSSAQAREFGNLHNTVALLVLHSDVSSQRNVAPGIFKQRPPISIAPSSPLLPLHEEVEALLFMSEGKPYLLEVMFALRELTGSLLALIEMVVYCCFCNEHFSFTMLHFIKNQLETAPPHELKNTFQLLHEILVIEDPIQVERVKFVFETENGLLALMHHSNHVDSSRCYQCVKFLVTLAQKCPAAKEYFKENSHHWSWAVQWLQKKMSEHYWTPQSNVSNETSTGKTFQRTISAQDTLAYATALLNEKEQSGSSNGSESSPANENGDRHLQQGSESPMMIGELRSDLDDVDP

CNC(=O)Cn1cc(NC(=O)CCl)cn1
inactive: USP19 -0.0937 | USP24 -0.146 | USP25 -0.172 | USP28 -0.486
